Measurements taken from PubChem BioAssay AID1159580 (chemical genetic matrix, 2015).
In all, about 5,500 compounds went through this assay and about 2,000 (36%) were called active. Roughly 18% stayed inconclusive and do not appear here. Rule as the data show it: active = normalized growth mostly below about 0.91 (no sharp cut-off); inconclusive = no clear call, values can overlap the other calls; inactive = mostly above about 0.92. The list shows a part of the results.

Experiment: chemical genetic growth profiling, strain panel (AID 1159580);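 also: tested at 20 µM; growth read once vehicle control cultures reached saturation at 30 °C; 1 = growth at the plate median or of vehicle wells; lower values mean less growth of the strain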
Details: S. cerevisiae deletion strains, growth OD
[1] = locus YAR019C, strain CDC15, hits give low values
[2] = locus YBL105C, strain PKC1, hits give low values
[3] = locus YBR135W, strain CKS1, hits give low values
[4] = locus YBR136W, strain MEC1, hits give low values
[5] = locus YBR160W, strain CDC28, hits give low values
[6] = locus YDL017W, strain CDC7, hits give low values
[7] = locus YDL028C, strain MPS1, hits give low values
[8] = locus YDL101C, strain DUN1, hits give low values
[9] = locus YDL108W, strain KIN28, hits give low values
[10] = locus YDL132W, strain cdc53, hits give low values
[11] = locus YDL214C, strain PRR2, hits give low values
[12] = locus YDR052C, strain DBF4, hits give low values
[13] = locus YDR054C, strain cdc34, hits give low values
[14] = locus YDR226W, strain ADK1, hits give low values
[15] = locus YDR477W, strain SNF1, hits give low values
[16] = locus YER123W, strain YCK3, hits give low values
[17] = locus YER133W, strain GLC7, hits give low values
[18] = locus YFL009W, strain cdc4, hits give low values
[19] = locus YFL029C, strain CAK1, hits give low values
[20] = locus YFR003C, strain YPI1, hits give low values
[21] = locus YFR019W, strain FAB1, hits give low values
[22] = locus YFR028C, strain CDC14, hits give low values
[23] = locus YGR040W, strain KSS1, hits give low values
[24] = locus YGR052W, strain FMP48, hits give low values
[25] = locus YGR092W, strain DBF2, hits give low values
[26] = locus YHR030C, strain SLT2, hits give low values
[27] = locus YHR079C, strain IRE1, hits give low values
[28] = locus YHR082C, strain KSP1, hits give low values
[29] = locus YHR205W, strain SCH9, hits give low values
[30] = locus YIL147C, strain SLN1, hits give low values
[31] = locus YJL095W, strain BCK1, hits give low values
[32] = locus YJL128C, strain PBS2, hits give low values
[33] = locus YJL157C, strain FAR1, hits give low values
[34] = locus YJR016C, strain ILV3, hits give low values
[35] = locus YJR066W, strain TOR1 (second series), hits give low values
[36] = locus YJR066W, strain TOR1, hits give low values
[37] = locus YKL048C, strain ELM1, hits give low values
[38] = locus YKL067W, strain YNK1, hits give low values
[39] = locus YKL101W, strain HSL1, hits give low values
[40] = locus YKL193C, strain SDS22, hits give low values
[41] = locus YKL203C, strain TOR2, hits give low values
[42] = locus YLR113W, strain HOG1, hits give low values
[43] = locus YLR133W, strain CKI1, hits give low values
[44] = locus YLR403W, strain SFP1, hits give low values
[45] = locus YML070W, strain DAK1, hits give low values
[46] = locus YMR001C, strain CDC5, hits give low values
[47] = locus YMR205C, strain PFK2 (second series), hits give low values
[48] = locus YMR277W, strain FCP1, hits give low values
[49] = locus YNL006W, strain LST8, hits give low values
[50] = locus YNL020C, strain ARK1, hits give low values
[51] = locus YNL161W, strain CBK1, hits give low values
[52] = locus YNL183C, strain NPR1, hits give low values
[53] = locus YNL207W, strain RIO2, hits give low values
[54] = locus YNL222W, strain SSU72, hits give low values
[55] = locus YNL307C, strain MCK1 (second series), hits give low values
[56] = locus YOL078W, strain AVO1, hits give low values
[57] = locus YOL136C, strain PFK27, hits give low values
[58] = locus YOR061W, strain CKA2, hits give low values
[59] = locus YOR119C, strain RIO1, hits give low values
[60] = locus YOR231W, strain MKK1, hits give low values
[61] = locus YOR329C, strain SCD5, hits give low values
[62] = locus YPL031C, strain PHO85, hits give low values
[63] = locus YPL153C, strain RAD53, hits give low values
[64] = locus YPL204W, strain HRR25, hits give low values
[65] = locus YPL209C, strain IPL1, hits give low values
[66] = locus YPL256C, strain CLN2, hits give low values
[67] = locus YPR025C, strain CCL1, hits give low values
[68] = locus YPR106W, strain ISR1, hits give low values
[69] = locus YPR111W, strain DBF20, hits give low values
[70] = strain NNK1, hits give low values
[71] = strain TSCII, hits give low values

Measured: normalized growth

CCOC(=O)C(NC(=O)c1cccc(Cl)c1)(Nc1nc2ccccc2s1)C(F)(F)F (stereo not drawn)
inactive: [1] 0.967 | [2] 0.957 | [3] 0.956 | [4] 0.96 | [5] 0.967 | [6] 0.962 | [7] 0.961 | [8] 0.973 | [9] 0.963 | [10] 0.952 | [11] 0.927 | [12] 0.955 | [13] 0.952 | [14] 0.956 | [15] 0.917 | [16] 0.906 | [17] 0.9 | [18] 0.954 | [19] 0.975 | [20] 0.957 | [21] 0.955 | [22] 0.963 | [23] 0.926 | [24] 0.943 | [25] 0.996 | [27] 1 | [28] 0.989 | [29] 1.01 | [30] 0.955 | [31] 0.98 | [32] 0.949 | [33] 0.915 | [34] 0.963 | [35] 0.949 | [36] 1.02 | [37] 0.937 | [38] 0.94 | [39] 0.929 | [40] 0.964 | [41] 1.01 | [43] 0.935 | [44] 1.02 | [45] 0.914 | [46] 0.967 | [47] 0.941 | [48] 0.964 | [49] 0.966 | [50] 0.931 | [51] 0.96 | [52] 1.07 | [53] 0.961 | [54] 0.968 | [55] 0.916 | [56] 0.962 | [57] 0.924 | [58] 0.939 | [59] 0.992 | [60] 0.967 | [61] 0.964 | [62] 0.917 | [63] 0.927 | [64] 0.913 | [65] 0.962 | [66] 0.894 | [67] 0.966 | [68] 0.962 | [69] 0.958 | [70] 0.971 | [71] 0.962
active: [26] 0.796 | [42] 0.823

CCOC(=O)C(O)(c1ccc(NC(=O)c2ccc(Cl)c(Cl)c2)cc1)C(F)(F)F (stereo not drawn)
inactive: [1] 0.998 | [2] 0.988 | [3] 1 | [4] 0.989 | [5] 0.996 | [6] 0.997 | [7] 0.993 | [8] 0.994 | [9] 0.997 | [10] 0.997 | [11] 0.874 | [12] 0.996 | [13] 0.991 | [14] 0.992 | [15] 0.92 | [16] 0.859 | [17] 0.926 | [18] 0.99 | [19] 0.992 | [20] 0.999 | [21] 0.933 | [22] 1 | [23] 0.915 | [24] 0.979 | [25] 0.892 | [26] 0.962 | [27] 0.953 | [28] 0.967 | [29] 0.928 | [30] 0.986 | [31] 1.01 | [32] 0.946 | [33] 0.913 | [34] 0.988 | [35] 0.914 | [36] 0.994 | [37] 0.953 | [38] 0.935 | [39] 0.901 | [40] 1 | [41] 0.994 | [42] 0.977 | [43] 0.939 | [44] 0.94 | [45] 0.886 | [46] 0.997 | [47] 0.941 | [48] 1 | [49] 0.986 | [50] 0.919 | [51] 0.99 | [52] 1.02 | [53] 0.992 | [54] 0.994 | [55] 0.91 | [56] 1 | [57] 0.895 | [58] 0.911 | [59] 0.957 | [60] 0.977 | [61] 1 | [62] 0.896 | [63] 0.912 | [64] 0.922 | [65] 0.996 | [66] 0.976 | [67] 1 | [68] 0.988 | [69] 0.986 | [70] 0.987 | [71] 0.993

S=C(NCCc1csc2ccccc12)Nc1ccc(Cl)cc1
inactive: [1] 0.923 | [2] 0.945 | [3] 0.945 | [4] 0.944 | [5] 0.956 | [6] 0.952 | [7] 0.942 | [8] 0.962 | [9] 0.95 | [10] 0.944 | [11] 0.797 | [12] 0.96 | [13] 0.931 | [14] 0.951 | [15] 0.815 | [16] 0.719 | [17] 0.816 | [18] 0.944 | [19] 0.9 | [20] 0.953 | [21] 0.934 | [22] 0.945 | [23] 0.819 | [24] 0.795 | [25] 0.735 | [27] 0.786 | [28] 0.721 | [30] 0.938 | [31] 0.677 | [32] 0.872 | [33] 0.863 | [34] 0.945 | [35] 0.759 | [36] 0.727 | [37] 0.914 | [38] 0.828 | [39] 0.787 | [40] 0.943 | [41] 0.886 | [43] 0.797 | [44] 0.752 | [45] 0.808 | [46] 0.946 | [47] 0.84 | [48] 0.941 | [49] 0.96 | [50] 0.795 | [51] 0.952 | [52] 0.754 | [53] 0.937 | [54] 0.952 | [55] 0.729 | [56] 0.945 | [57] 0.8 | [58] 0.811 | [59] 0.867 | [60] 0.789 | [61] 0.952 | [62] 0.768 | [63] 0.775 | [64] 0.809 | [65] 0.946 | [67] 0.945 | [68] 0.936 | [69] 0.917 | [70] 0.914 | [71] 0.922
active: [26] 0.5 | [29] 0.566 | [42] 0.536 | [66] 0.667
